Data as given in PubChem BioAssay (NCI).
Compounds without any hit were thinned out: in the full panel of roughly 79,000, 15% have a hit. A number with no mark means an inactive call. Active and inactive are the calls of the source. Cut-off read from the data, not from the text of the source: active = growth inhibition above about 70%; inactive = the rest. Where a SMILES comes first, the peptide text is derived from it. [ ]: non-standard residue; d: D form. ξ: configuration not given here. ξPhe(4-N(CH2CH2Cl)2) = NC(Cc1ccc(N(CCCl)CCCl)cc1)C(=O)O

Assay: NCI Yeast Anticancer Drug Screen. Data for the sgs1 mgt1 strain (AID 161);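 note: 0% = growth of cultures given vehicle only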
Conditions: S. cerevisiae sgs1 mgt1 strain, at 50.0 µM, hits give high values
How it was run: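 Mutant yeast exposed to compound; growth scored against vehicle-only wells.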

SMILES	growth inhibition
CCCCCCCCCCCCN(C)C	35.9%
Nc1nc(N)c(N=Nc2ccc([As](=O)(O)O)c(O)c2)c(N)n1	-36%
O=C(O)CCCC(=O)CCCC(=O)O.[Pb]	-11.7%
C=Cn1nnc(N)n1	-16.7%
CN(C)NP(=O)(c1ccccc1)c1ccccc1	-4.45%
CCCC(=O)[O-].N.N.N.N.N.[Co+3].[O-][Cl+3]([O-])([O-])[O-]	-41%
CC(=O)Nc1cc([As](=O)(O)O)ccc1O	31.8%
CC(C)CNC12CN3CN(CN(C3)C1)C2	-6%
Oc1ccccc1C=NCCN=Cc1ccccc1O	-1.1%
CN1CCCC(O)(C(=O)c2ccccc2)C1 (stereo not given)	0.7%
COC(C)C(O)(C(=O)OCC1=CCN2CCC(O)C12)C(C)(C)O (stereo not given)	21.4%
O=C/C=C/c1ccco1	-15.2%
O=C(Nc1cccc(S(=O)(=O)F)c1)/C(=C/c1ccc([N+](=O)[O-])cc1)c1ccccc1	86.7% (active)
O=C1NC(=S)NC(=O)C1=Cc1ccccc1O	-12.3%
[Fe+2].[c-]1[c-][c-][cH-][c-]1.[c-]1[c-][c-][cH-][c-]1.c1cc[c]([Pb]([c]2ccccc2)[c]2ccccc2)cc1	83.9% (active)
CN(C)P(=O)(N(C)C)N(C)C (tested in a mixture with another compound)	3.65%
CC(C)=CCC1=C(OOC2=C(CC=C(C)C)C(=O)c3ccccc3C2=O)C(=O)c2ccccc2C1=O	43%
Cc1cc(C)c(O)c(CN2CCCCC2)c1	32.8%
O=[N+]([O-])c1ccc(O)c(C=NCCN=Cc2cc([N+](=O)[O-])ccc2O)c1.[Ni+2]	-3.9%
[CH-]=C([CH2-])C.[Ni][Br].c1ccc([PH+](c2ccccc2)c2ccccc2)cc1	26.6%

SMILES	growth inhibition
NCc1c[nH]c2ccccc12	-22.7%
CN1CCCC1c1ccc[n+](C)c1 (stereo not given)	5.6%
CC(O)CN(CCN(CC(C)O)CC(C)O)CC(C)O.[Cl-].[Zn+2] (stereo not given)	17.4%
CCOC(=O)C(Cc1ccc(N(CCCl)CCCl)cc1)NC(=O)C(Cc1ccccc1)NC(=O)C(NC(=O)CNC(=O)C1CCCN1)C(C)C (stereo not given) (H-PGVF[ξPhe(4-N(CH2CH2Cl)2)]-OEt; configuration not given here)	20.3%
CC12CCC3C(CCC4CC(Cl)CCC43C)C1CCC2=O (stereo not given)	6.25%
ClC12OOC(c3ccccc3)(O1)C(c1ccccc1)c1ccccc12 (stereo not given)	34.9%
[CH3][Sn]([CH3])([n]1cnc(N)nc1=O)[n]1cnc(N)nc1=O	-10.3%
CC(Cl)CN(CC(C)Cl)c1ccc2c(c1)Cc1ccccc1-2 (stereo not given)	2.65%
N#CCCc1ccccc1	-1.95%
C#CCn1c(I)cc2c(c1=O)COC(=O)[C@]2(O)CC	19.6%
c1ccc([Se+](c2ccccc2)c2ccccc2)cc1	1.75%
COc1ccc2c(c[n+](C)c3c4cc5c(cc4ccc23)OCO5)c1OC	5.6%
CC1CCCCN1 (stereo not given)	-9.85%
CCN(CC)CCn1c(=O)n(C)c2ccccc21	-13.3%
c1ccc2c3c(ccc2c1)NC1CCCN1C3 (stereo not given)	-0.85%
CC(C)C1(Cc2ccccc2)C(=O)NC(=S)NC1=O	9.3%
CS(=N)(=O)CCC(N)P(=O)(O)O (stereo not given)	6.85%
O=C1c2ccccc2C2(O)C3C=CCCN3CN12 (stereo not given)	-1.25%
CN1C(=O)N(C)C(O)C(Cl)(Cl)C1=O (stereo not given)	13.6%
O=Cc1ccccc1O.O=Cc1ccccc1O.[Cu]	88.9% (active)

Assay: NCI Yeast Anticancer Drug Screen. Data for the cln2 rad14 strain (AID 165);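 note: 0% = growth equal to vehicle treated cultures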
Conditions: S. cerevisiae cln2 rad14 strain, at 50.0 µM, hits give high values
How it was run: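 Test compounds were added to cln2 rad14 yeast cultures; inhibition of growth was then determined by comparison with vehicle treatment.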

SMILES	growth inhibition
CCCCCCCCCCCCN(C)C	-6.2%
Nc1nc(N)c(N=Nc2ccc([As](=O)(O)O)c(O)c2)c(N)n1	-18.4%
O=C(O)CCCC(=O)CCCC(=O)O.[Pb]	-36.1%
C=Cn1nnc(N)n1	4.55%
CN(C)NP(=O)(c1ccccc1)c1ccccc1	-10.5%
CCCC(=O)[O-].N.N.N.N.N.[Co+3].[O-][Cl+3]([O-])([O-])[O-]	8%
CC(=O)Nc1cc([As](=O)(O)O)ccc1O	-28.2%
CC(C)CNC12CN3CN(CN(C3)C1)C2	-27.9%
Oc1ccccc1C=NCCN=Cc1ccccc1O	-41.2%
CN1CCCC(O)(C(=O)c2ccccc2)C1 (stereo not given)	-16%
COC(C)C(O)(C(=O)OCC1=CCN2CCC(O)C12)C(C)(C)O (stereo not given)	5.4%
O=C/C=C/c1ccco1	14.2%
O=C(Nc1cccc(S(=O)(=O)F)c1)/C(=C/c1ccc([N+](=O)[O-])cc1)c1ccccc1	79.2% (active)
O=C1NC(=S)NC(=O)C1=Cc1ccccc1O	-32.4%
[Fe+2].[c-]1[c-][c-][cH-][c-]1.[c-]1[c-][c-][cH-][c-]1.c1cc[c]([Pb]([c]2ccccc2)[c]2ccccc2)cc1	65.5%
CN(C)P(=O)(N(C)C)N(C)C (tested in a mixture with another compound)	-21.1%
CC(C)=CCC1=C(OOC2=C(CC=C(C)C)C(=O)c3ccccc3C2=O)C(=O)c2ccccc2C1=O	11.1%
Cc1cc(C)c(O)c(CN2CCCCC2)c1	-4%
O=[N+]([O-])c1ccc(O)c(C=NCCN=Cc2cc([N+](=O)[O-])ccc2O)c1.[Ni+2]	-56.6%
[CH-]=C([CH2-])C.[Ni][Br].c1ccc([PH+](c2ccccc2)c2ccccc2)cc1	-8.85%

SMILES	growth inhibition
NCc1c[nH]c2ccccc12	-12.8%
CN1CCCC1c1ccc[n+](C)c1 (stereo not given)	-8.65%
CC(O)CN(CCN(CC(C)O)CC(C)O)CC(C)O.[Cl-].[Zn+2] (stereo not given)	10.7%
CCOC(=O)C(Cc1ccc(N(CCCl)CCCl)cc1)NC(=O)C(Cc1ccccc1)NC(=O)C(NC(=O)CNC(=O)C1CCCN1)C(C)C (stereo not given) (H-PGVF[ξPhe(4-N(CH2CH2Cl)2)]-OEt; configuration not given here)	3.35%
CC12CCC3C(CCC4CC(Cl)CCC43C)C1CCC2=O (stereo not given)	-59.4%
ClC12OOC(c3ccccc3)(O1)C(c1ccccc1)c1ccccc12 (stereo not given)	51.9%
[CH3][Sn]([CH3])([n]1cnc(N)nc1=O)[n]1cnc(N)nc1=O	-1.45%
CC(Cl)CN(CC(C)Cl)c1ccc2c(c1)Cc1ccccc1-2 (stereo not given)	-46.9%
N#CCCc1ccccc1	-12.8%
C#CCn1c(I)cc2c(c1=O)COC(=O)[C@]2(O)CC	-5.4%
c1ccc([Se+](c2ccccc2)c2ccccc2)cc1	-10.1%
COc1ccc2c(c[n+](C)c3c4cc5c(cc4ccc23)OCO5)c1OC	14%
CC1CCCCN1 (stereo not given)	10.2%
CCN(CC)CCn1c(=O)n(C)c2ccccc21	-35%
c1ccc2c3c(ccc2c1)NC1CCCN1C3 (stereo not given)	-38.8%
CC(C)C1(Cc2ccccc2)C(=O)NC(=S)NC1=O	-2.85%
CS(=N)(=O)CCC(N)P(=O)(O)O (stereo not given)	13.9%
O=C1c2ccccc2C2(O)C3C=CCCN3CN12 (stereo not given)	4.15%
CN1C(=O)N(C)C(O)C(Cl)(Cl)C1=O (stereo not given)	30.6%
O=Cc1ccccc1O.O=Cc1ccccc1O.[Cu]	55.4%
